According to PubChem BioAssay (NCI):
The panel holds about 79,000 compounds, 15% with a hit somewhere; the sample as a whole holds those more often. Active and inactive are the calls of the source. No stated cut-off is given here; in the data, active means growth inhibition above about 70%; inactive means the rest.

Tests used:
[1] = NCI Yeast Anticancer Drug Screen. Data for the mec2-1 strain (AID 157); conditions: S. cerevisiae mec2-1 strain, stronger effect = higher value
How it was run: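 mec2-1 yeast strain, carrying an alteration in DNA damage repair or cell cycle control, was exposed to compounds; growth inhibition was measured relative to vehicle-treated controls.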

[2] = NCI Yeast Anticancer Drug Screen. Data for the rad14 strain (AID 159);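 further: 0% = growth of vehicle-treated control cultures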; conditions: S. cerevisiae rad14 strain growth inhibition, stronger effect = higher value
How it was run: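 A mutant yeast strain defective in DNA damage repair is treated with compound; inhibition of its growth is scored against untreated, vehicle-exposed cultures.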

[3] = NCI Yeast Anticancer Drug Screen. Data for the sgs1 mgt1 strain (AID 161);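 further: 0% = growth of cultures given vehicle only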; conditions: S. cerevisiae sgs1 mgt1 strain, stronger effect = higher value
How it was run: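 Yeast cells carrying a defined DNA-repair defect were exposed to test compounds. Growth inhibition was measured relative to vehicle-treated controls.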

[4] = NCI Yeast Anticancer Drug Screen. Data for the CLN2oe strain (AID 163);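 further: 0% = growth of vehicle-only control cultures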; conditions: S. cerevisiae CLN2oe strain, stronger effect = higher value
How it was run: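 Yeast cells carrying a defined cell-cycle control alteration were exposed to test compounds. Growth inhibition was scored against vehicle-treated control cultures.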

[5] = NCI Yeast Anticancer Drug Screen. Data for the cln2 rad14 strain (AID 165);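 further: 0% = growth equal to vehicle treated cultures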; conditions: S. cerevisiae cln2 rad14 strain, stronger effect = higher value
How it was run: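 Yeast carrying cln2 and rad14 alterations (cell cycle control and DNA damage repair) were exposed to compounds. Growth inhibition was measured against vehicle-treated controls.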

[6] = NCI Yeast Anticancer Drug Screen. Data for the bub3 strain (AID 167); conditions: S. cerevisiae bub3 mutant strain, stronger effect = higher value
How it was run: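 Steps: expose the mutant yeast strain to compound; grow alongside vehicle-treated cultures; measure growth; express inhibition against the vehicle cultures.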

[7] = NCI Yeast Anticancer Drug Screen. Data for the wt2 strain (AID 169);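 further: 0% = growth of vehicle-treated yeast cultures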; conditions: S. cerevisiae wt2 strain growth inhibition, stronger effect = higher value
How it was run: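 Yeast cells were exposed to test compounds, and growth inhibition was measured relative to vehicle-treated controls.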

[8] = NCI Yeast Anticancer Drug Screen. Data for the mlh1 strain (AID 171);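 further: 0% = growth of vehicle-treated control cultures of the same strain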; conditions: S. cerevisiae mlh1 strain growth inhibition, stronger effect = higher value
How it was run: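 Yeast carrying a defined genetic alteration in DNA damage repair or cell cycle control were exposed to test compounds. Growth inhibition was measured relative to vehicle-treated controls.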

[9] = NCI Yeast Anticancer Drug Screen. Data for the sgs1 strain (AID 173);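 further: 0% = growth of vehicle-only control cultures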; conditions: S. cerevisiae sgs1 mutant, stronger effect = higher value
How it was run: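 Yeast mutant strains carrying defined defects in DNA damage repair or cell cycle control were exposed to test compounds. Growth inhibition was scored against vehicle-treated controls.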

[10] = NCI Yeast Anticancer Drug Screen. Data for the mlh1 rad18 strain (AID 175); conditions: S. cerevisiae mlh1 rad18 strain growth inhibition, stronger effect = higher value
How it was run: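 Growth inhibition of the yeast strain was measured after compound exposure and expressed relative to vehicle-treated controls. The strain carries defined defects in DNA damage repair.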

[11] = NCI Yeast Anticancer Drug Screen. Data for the rad18 strain (AID 177); conditions: S. cerevisiae rad18 mutant growth inhibition, stronger effect = higher value
How it was run: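 Yeast carrying a defined DNA damage repair alteration were exposed to compounds. Growth inhibition was expressed relative to vehicle-treated controls.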

[12] = NCI Yeast Anticancer Drug Screen. Data for the rad52 strain (AID 147);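 further: 0% = growth of vehicle-treated control cultures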; conditions: S. cerevisiae rad52 mutant growth inhibition, stronger effect = higher value
How it was run: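 Yeast strain carrying a DNA damage repair alteration was exposed to test compounds. Growth inhibition was measured relative to vehicle-treated controls.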

[13] = NCI Yeast Anticancer Drug Screen. Data for the wt1 strain (AID 149);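 further: 0% = growth of vehicle-treated wt1 cultures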; conditions: S. cerevisiae wt1 strain (SPY 50644) growth inhibition, stronger effect = higher value
How it was run: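 Compounds are added to wt1 yeast cultures. Growth is then measured. Inhibition is expressed relative to vehicle-treated controls.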

[14] = NCI Yeast Anticancer Drug Screen. Data for the rad50EPP+ strain (AID 151);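 further: 0% = growth of vehicle-treated control cultures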; conditions: S. cerevisiae rad50 mutant strain, stronger effect = higher value
How it was run: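 Yeast strain carrying rad50 alteration (rad50EPP+) exposed to compounds; growth inhibition measured relative to vehicle-treated controls.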

[15] = NCI Yeast Anticancer Drug Screen. Data for the mgt1 strain (AID 153); conditions: S. cerevisiae mgt1 mutant growth inhibition, stronger effect = higher value
How it was run: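 Yeast mgt1 strain (DNA repair/cell-cycle alteration panel) exposed to compounds; growth inhibition measured relative to vehicle-treated controls.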

[16] = NCI Yeast Anticancer Drug Screen. Data for the rad50 strain (AID 155);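 further: 0% = growth of vehicle-only cultures of the same strain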; conditions: S. cerevisiae rad50 strain growth inhibition, stronger effect = higher value
How it was run: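 Inhibition values express reduced yeast growth in compound-treated cultures relative to vehicle-treated controls.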

[17] = at 5.0 µM (retest, dose inferred, filed as 0.5)
[18] = at 50.0 µM (retest, dose inferred, filed as 5.0)

Measured: growth inhibition

CC(C)N(CCCNc1c2ccccc2nc2cccc([N+](=O)[O-])c12)C(C)C
active: [1]; [17] 88% | [1]; at 11.0 µM 97% | [1]; at 33.0 µM 98% | [1]; [18] 99% | [1]; at 50.0 µM 94.5% | [1]; at 100.0 µM 99% | [2]; at 1.2 µM 93% | [2]; at 3.7 µM 98% | [2]; at 11.0 µM 99% | [2]; at 33.0 µM 99% | [2]; at 100.0 µM 99% | [3]; [17] 91% | [3]; [18] 98% | [3]; at 50.0 µM 94.5% | [4]; at 33.0 µM 91% | [4]; at 100.0 µM 96% | [5]; [17] 97% | [5]; [18] 98% | [5]; at 50.0 µM 95.7% | [6]; at 33.0 µM 90% | [6]; [18] 97% | [6]; at 100.0 µM 98% | [7]; at 33.0 µM 96% | [7]; at 100.0 µM 98% | [8]; at 11.0 µM 72% | [8]; at 33.0 µM 96% | [8]; at 100.0 µM 98% | [9]; at 1.2 µM 80% | [9]; at 3.7 µM 91% | [9]; at 11.0 µM 95% | [9]; at 33.0 µM 97% | [9]; at 100.0 µM 98% | [10]; [17] 93% | [10]; [18] 98% | [10]; at 50.0 µM 95.9% | [11]; at 1.2 µM 95% | [11]; at 3.7 µM 95% | [11]; at 11.0 µM 95% | [11]; at 33.0 µM 95% | [11]; at 100.0 µM 98%
inactive: [4]; at 1.2 µM -9% | [4]; at 3.7 µM -12% | [4]; at 11.0 µM 51% | [6]; at 1.2 µM -20% | [6]; at 3.7 µM -18% | [6]; [17] -10% | [6]; at 11.0 µM 17% | [6]; at 50.0 µM 33.5% | [7]; at 1.2 µM 1% | [7]; at 3.7 µM 14% | [7]; at 11.0 µM 68% | [8]; at 1.2 µM 6% | [8]; at 3.7 µM 14%

Cc1cccc2c(NCCCN(C)C)c3c([N+](=O)[O-])ccc(C)c3nc12
active: [12]; at 1.2 µM 76% | [12]; at 3.7 µM 91% | [12]; at 11.0 µM 94% | [12]; at 33.0 µM 97% | [12]; at 100.0 µM 97% | [13]; at 33.0 µM 95% | [13]; at 100.0 µM 97% | [14]; at 11.0 µM 85% | [14]; at 33.0 µM 94% | [14]; at 100.0 µM 95% | [15]; at 33.0 µM 98% | [15]; at 100.0 µM 98% | [16]; at 3.7 µM 79% | [16]; at 11.0 µM 92% | [16]; at 33.0 µM 94% | [16]; [18] 78% | [16]; at 50.0 µM 97.8% | [16]; at 100.0 µM 96% | [1]; at 11.0 µM 96% | [1]; at 33.0 µM 98% | [1]; at 50.0 µM 96.9% | [1]; at 100.0 µM 98% | [2]; at 1.2 µM 98% | [2]; at 3.7 µM 98% | [2]; at 11.0 µM 99% | [2]; at 33.0 µM 99% | [2]; at 100.0 µM 98% | [3]; at 50.0 µM 96.8% | [4]; at 33.0 µM 88% | [4]; at 100.0 µM 96% | [5]; [18] 95% | [5]; at 50.0 µM 91% | [6]; at 33.0 µM 90% | [6]; [18] 97% | [6]; at 50.0 µM 72.2% | [6]; at 100.0 µM 96% | [7]; at 33.0 µM 95% | [7]; at 100.0 µM 97% | [8]; at 33.0 µM 97% | [8]; at 100.0 µM 98% | [9]; at 1.2 µM 85% | [9]; at 3.7 µM 92% | [9]; at 11.0 µM 95% | [9]; at 33.0 µM 98% | [9]; at 100.0 µM 98% | [10]; at 50.0 µM 97.1% | [11]; at 1.2 µM 96% | [11]; at 3.7 µM 96% | [11]; at 11.0 µM 96% | [11]; at 33.0 µM 96% | [11]; at 100.0 µM 96%
inactive: [13]; at 1.2 µM 5% | [13]; at 3.7 µM 13% | [13]; at 11.0 µM 39% | [14]; at 1.2 µM 29% | [14]; at 3.7 µM 55% | [15]; at 1.2 µM 8% | [15]; at 3.7 µM 20% | [15]; at 11.0 µM 69% | [16]; at 1.2 µM 54% | [16]; [17] 1% | [1]; at 1.2 µM 22% | [1]; at 3.7 µM 61% | [1]; [17] -2% | [1]; [18] 11% | [3]; [17] 12% | [3]; [18] 46% | [4]; at 1.2 µM -2% | [4]; at 3.7 µM 9% | [4]; at 11.0 µM 41% | [5]; [17] 49% | [6]; at 1.2 µM -8% | [6]; at 3.7 µM -6% | [6]; [17] -24% | [6]; at 11.0 µM 16% | [7]; at 1.2 µM 4% | [7]; at 3.7 µM 15% | [7]; at 11.0 µM 49% | [8]; at 1.2 µM 8% | [8]; at 3.7 µM 18% | [8]; at 11.0 µM 63% | [10]; [17] 12% | [10]; [18] 61%

CC12CCC(CC(=O)/C1=C(/Br)I)C2(C)C (centres undefined)
inactive: [12]; at 1.2 µM 2% | [12]; at 3.7 µM 3% | [12]; at 11.0 µM 5% | [12]; at 33.0 µM 13% | [12]; at 100.0 µM 3% | [13]; at 1.2 µM -3% | [13]; at 3.7 µM -2% | [13]; at 11.0 µM -1% | [13]; at 33.0 µM -6% | [13]; at 100.0 µM -1% | [14]; at 1.2 µM 1% | [14]; at 3.7 µM 5% | [14]; at 11.0 µM 7% | [14]; at 33.0 µM 12% | [14]; at 100.0 µM 3% | [15]; at 1.2 µM -1% | [15]; at 3.7 µM -2% | [15]; at 11.0 µM 6% | [15]; at 33.0 µM -13% | [15]; at 100.0 µM 0% | [16]; at 1.2 µM 1% | [16]; at 3.7 µM -3% | [16]; [17] 1% | [16]; at 11.0 µM -18% | [16]; at 33.0 µM 14% | [16]; at 100.0 µM 5% | [1]; at 1.2 µM 0% | [1]; at 3.7 µM -2% | [1]; [17] -19% | [1]; at 11.0 µM -5% | [1]; at 33.0 µM 5% | [1]; at 100.0 µM -3% | [2]; at 1.2 µM 1% | [2]; at 3.7 µM 1% | [2]; at 11.0 µM 2% | [2]; at 33.0 µM 3% | [2]; at 100.0 µM 2% | [3]; [17] -9% | [4]; at 1.2 µM -1% | [4]; at 3.7 µM 4% | [4]; at 11.0 µM 2% | [4]; at 33.0 µM 0% | [4]; at 100.0 µM 6% | [5]; [17] 40% | [5]; [18] 68% | [5]; at 50.0 µM 63% | [6]; at 1.2 µM 5% | [6]; at 3.7 µM 11% | [6]; [17] -11% | [6]; at 11.0 µM 18% | [6]; at 33.0 µM 24% | [6]; at 100.0 µM 10% | [7]; at 1.2 µM -2% | [7]; at 3.7 µM -1% | [7]; at 11.0 µM 1% | [7]; at 33.0 µM 3% | [7]; at 100.0 µM 0% | [8]; at 1.2 µM 2% | [8]; at 3.7 µM -3% | [8]; at 11.0 µM 3% | [8]; at 33.0 µM 3% | [8]; at 100.0 µM -1% | [10]; [17] -18% | [11]; at 1.2 µM 3% | [11]; at 3.7 µM 10% | [11]; at 11.0 µM 31% | [11]; at 33.0 µM 39% | [11]; at 100.0 µM -1%
active: [16]; [18] 80% | [16]; at 50.0 µM 81% | [1]; [18] 95% | [1]; at 50.0 µM 90.4% | [3]; [18] 93% | [3]; at 50.0 µM 84.3% | [6]; [18] 94% | [6]; at 50.0 µM 78.3% | [10]; [18] 96% | [10]; at 50.0 µM 83.2%
